Here are results for 23 compounds from PubChem BioAssay (EPA / NIEHS).

Holding throughout (conditions): mRNA level, 48 h; actives raise or lower the signal
Read-out in assay [1]: ABC Transporter (ABCB11), ABCB11 (gene 8647)
In words: LTEA_HepaRG_ABCB11: Life Technologies and Expression Analysis (LTEA) Assay for ABC Transporter (ABCB11) using HepaRG (AID 2283463). The method in brief:
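ABCB11 transcript levels are read by Fluidigm TaqMan qRT-PCR after 48 h chemical treatment of human HepaRG cells. Concentrations span 100 uM downward in half-log steps with 0.5% DMSO; gain or loss is fitted against DMSO controls.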

Read-out in assay [2]: ABC Transporter (ABCC2), ABCC2 (gene 1244)
The assay is described as follows: LTEA_HepaRG_ABCC2: Life Technologies and Expression Analysis (LTEA) Assay for ABC Transporter (ABCC2) using HepaRG (AID 2283464). The method in brief:
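HepaRG cells were plated 48 h, switched to serum-free induction medium, then exposed in duplicate for 48 h to 8 concentrations (top 100 uM, half-log steps, 0.5% DMSO). ABCC2 mRNA was measured by qRT-PCR normalized to ACTB/GAPDH/POLR2A; bidirectional fitting versus DMSO.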

Read-out in assay [3]: Broad substrate specificity ATP-binding cassette transporter ABCG2 (Homo sapiens) (UniProt Q9UNQ0)
In words: LTEA_HepaRG_ABCG2: Life Technologies and Expression Analysis (LTEA) Assay for ABC Transporter (ABCG2) using HepaRG (AID 2283465). The method in brief:
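Read-out is ABCG2 mRNA induction or loss quantified by qRT-PCR after 48 h chemical treatment of human HepaRG cells, normalized to three housekeeping genes. Concentrations reached 100 uM top in half-log steps; fitting was bidirectional against 0.5% DMSO.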

Read-out in assay [4]: Peroxisomal acyl-coenzyme A oxidase 1 (ACOX1) gene, ACOX1 (gene 51)
In words: LTEA_HepaRG_ACOX1: Life Technologies and Expression Analysis (LTEA) Assay for Peroxisomal acyl-coenzyme A oxidase 1 (ACOX1) gene using HepaRG (AID 2283467). The method in brief:
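Measured by qRT-PCR against three housekeeping genes: ACOX1 transcript change in human HepaRG cells after 48 h dosing. Concentrations ran up to 100 uM in half-log steps. Curves were fitted bidirectionally relative to 0.5% DMSO.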

Read-out in assay [5]: Alkaline Phosphatase, Placental (ALPP) gene, ALPP (gene 250)
In words: LTEA_HepaRG_ALPP: Life Technologies and Expression Analysis (LTEA) Assay for Alkaline Phosphatase, Placental (ALPP) gene using HepaRG (AID 2283468). The method in brief:
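Differentiated human HepaRG cells were plated and cultured 48 h, then exposed in duplicate for 48 h in serum-free induction medium to eight half-log concentrations from 100 uM in 0.5% DMSO. ALPP mRNA was measured by TaqMan qRT-PCR, normalized to ACTB, GAPDH, POLR2A.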

Read-out in assay [6]: Bcl-2 (BAD) gene, BAD (gene 572)
The assay is described as follows: LTEA_HepaRG_BAD: Life Technologies and Expression Analysis (LTEA) Assay for Bcl-2 (BAD) gene using HepaRG (AID 2283469). The method in brief: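 BAD transcript change, measured by qRT-PCR against three housekeeping genes and fitted in both directions relative to 0.5% DMSO, after 48 h chemical treatment of human HepaRG liver cells at concentrations up to 100 uM.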

Read-out in assay [7]: Bcl-2 (BAX) gene, BAX (gene 581)
In words: LTEA_HepaRG_BAX: Life Technologies and Expression Analysis (LTEA) Assay for Bcl-2 (BAX) gene using HepaRG (AID 2283470). An outline of the steps: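 Differentiated human HepaRG cells, plated 48 h then switched to serum-free induction medium, were exposed 48 h to 8 half-log concentrations up to 100 uM in 0.5% DMSO; BAX mRNA measured by qRT-PCR, normalized to ACTB, GAPDH, POLR2A.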

Read-out in assay [8]: adenosine kinase (ADK) gene, ADK (gene 132)
The assay is described as follows: LTEA_HepaRG_ADK: Life Technologies and Expression Analysis (LTEA) Assay for adenosine kinase (ADK) gene using HepaRG (AID 2283471). An outline of the steps: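 Differentiated HepaRG cells dosed 48 h in serum-free induction medium, 0.5% DMSO vehicle, eight half-log concentrations from 100 uM, in duplicate. ADK mRNA by TaqMan qRT-PCR normalised to ACTB, GAPDH, POLR2A; bidirectional fit versus DMSO.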

Read-out in assay [9]: Alpha-fetoprotein (AFP) gene, AFP (gene 174)
In words: LTEA_HepaRG_AFP: Life Technologies and Expression Analysis (LTEA) Assay for Alpha-fetoprotein (AFP) gene using HepaRG (AID 2283472). The method in brief:
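Human HepaRG cells plated 48 h, then switched to serum-free induction medium and exposed in duplicate for 48 h to 8-point half-log series from 100 uM in 0.5% DMSO. AFP mRNA by qRT-PCR, normalized to ACTB, GAPDH, POLR2A; bidirectional fit versus DMSO.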

Read-out in assay [10]: ATP-citrate lyase (ACLY), ACLY (gene 47)
In words: LTEA_HepaRG_ACLY: Life Technologies and Expression Analysis (LTEA) Assay for ATP-citrate lyase (ACLY) using HepaRG (AID 2283466). The method in brief:
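HepaRG, 48 h exposure, 8-pt half-log dilutions (top 100 uM), 0.5% DMSO. Readout: ACLY mRNA, TaqMan qRT-PCR, housekeeping-normalized (ACTB/GAPDH/POLR2A). Bidirectional curve fit vs DMSO.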

Activity calls are given as the source filed them. Rule for the calls: active = hit-call score of the fitted dose curve at least 0.9, where 1 is the maximum; inactive = score below 0.9.

Chain of Broad substrate specificity ATP-binding cassette transporter ABCG2 (Homo sapiens) (Q9UNQ0 whole entry, looked up): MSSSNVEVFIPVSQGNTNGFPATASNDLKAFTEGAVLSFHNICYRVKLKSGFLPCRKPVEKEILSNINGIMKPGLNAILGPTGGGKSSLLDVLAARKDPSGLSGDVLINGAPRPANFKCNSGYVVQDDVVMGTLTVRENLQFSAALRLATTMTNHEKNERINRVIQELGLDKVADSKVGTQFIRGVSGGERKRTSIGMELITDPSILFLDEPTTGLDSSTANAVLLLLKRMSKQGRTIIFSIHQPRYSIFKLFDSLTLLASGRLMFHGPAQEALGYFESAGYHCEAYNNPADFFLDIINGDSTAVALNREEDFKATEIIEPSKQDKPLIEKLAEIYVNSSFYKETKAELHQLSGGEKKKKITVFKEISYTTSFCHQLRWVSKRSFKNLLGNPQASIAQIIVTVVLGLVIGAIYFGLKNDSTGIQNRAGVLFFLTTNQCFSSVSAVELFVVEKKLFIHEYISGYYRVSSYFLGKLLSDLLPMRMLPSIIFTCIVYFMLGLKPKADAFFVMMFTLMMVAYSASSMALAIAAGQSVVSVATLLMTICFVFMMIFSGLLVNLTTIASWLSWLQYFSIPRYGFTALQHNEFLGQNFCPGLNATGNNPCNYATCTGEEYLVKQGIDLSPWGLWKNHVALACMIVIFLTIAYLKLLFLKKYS

Regarding `CN(C)c1ccc(N=NS(=O)(=O)O)cc1`, the AC50 (in general, the concentration at which the activity in the assay is half-maximal) in assay [1] was 21 µM (active); in assay [4] it was 12.9 µM (active). Besides, the outcome in assay [2], in [3], in assay [5], in assay [6], in assay [7] and in assay [8] was inactive. Besides, the outcome in assay [9] was inactive.
As for `Clc1nc(Cl)c(Cl)c(Cl)c1Cl`, the outcome in assay [1], in assay [2], in assay [3], in [4], in assay [5] and in assay [6] was inactive. Moreover, the compound was classed as inactive in assay [7], in assay [8] and in [9].
For the compound `CCCCC(CC)COC(=O)c1ccc(C(=O)OCC(CC)CCCC)cc1` (configuration not stated), the result in assay [1], in assay [2], in [3], in assay [4], in assay [5] and in assay [6] was inactive. Also, the compound was classed as inactive in assay [7], in assay [8] and in [9].
`CCCCCCCCO`: the outcome in [1], in [2], in assay [3], in assay [4], in [5] and in assay [6] was inactive. For the same compound, the compound was classed as inactive in [7], in [8] and in assay [9].
On to `CC(C)CCCCCCOC(=O)c1ccc(C(=O)OCCCCCCC(C)C)c(C(=O)OCCCCCCC(C)C)c1`, for which the compound was called inactive in assay [1], in assay [2], in assay [3], in [10], in assay [4] and in assay [5]. In addition, the outcome in [8] and in assay [9] was inactive.
`Cc1ccc(O)cc1`: the outcome in assay [1], in assay [2], in [3], in assay [4], in [5] and in assay [6] was inactive. Also, the call in assay [7] and in assay [8] was inactive.
For `CC(C)CCO`, the outcome in assay [1], in [2], in assay [3], in [10], in [4] and in assay [5] was inactive. Further, the call in assay [8] and in assay [9] was inactive.
As for `Cc1ccc(N)cc1O`, the AC50 in [1] was 50 µM (active). The outcome in [2], in [3], in assay [10], in assay [4], in [5] and in [8] was inactive. Further, in [9], the compound was classed as inactive.
`O=C(O)CCN(C1(C(=O)NO)CCCC1)S(=O)(=O)c1ccc(Oc2ccc(F)cc2)cc1`: the call in assay [1], in assay [2], in assay [3], in assay [10], in assay [4] and in assay [5] was inactive. The compound was called inactive in [8] and in [9].
Turning to `COc1ccc2sc(C(=O)Nc3nnn[nH]3)c(OC(C)C)c2c1`, the AC50 in [1] was 12.1 µM (active); in assay [2] it was 81 µM (active); in assay [10], 11.9 µM (active); in assay [9] it was 59.5 µM (active). Also, the result in [3], in [4], in assay [5] and in assay [8] was inactive.
Regarding `O=C(CCCCCCCCc1cccnc1)N1CCC(C=C(c2ccccc2)c2ccccc2)CC1`, the AC50 in [1] was 14.3 µM (active); in assay [3], 13.2 µM (active); in assay [4], 50 µM (active); in assay [5], 13.7 µM (active); in assay [9] it was 24.3 µM (active). The outcome in assay [2], in [10] and in assay [8] was inactive.
In the case of `COC(=O)c1c(Cl)c(Cl)c(C(=O)OC)c(Cl)c1Cl`, the result in assay [1], in assay [2], in assay [3], in assay [4], in assay [5] and in assay [6] was inactive. Moreover, the call in assay [7], in [8] and in assay [9] was inactive.
In the case of `Cc1ccc(S(=O)(=O)O)cc1C`, the call in assay [1], in assay [2], in [3], in assay [10], in [4] and in [5] was inactive. In addition, the result in assay [7], in assay [8] and in assay [9] was inactive.
For the compound `CCCCCCc1ccc(O)cc1O`, the compound was classed as inactive in assay [1], in assay [2], in [3], in assay [10], in [4] and in assay [5]. For the same compound, the compound was called inactive in assay [8] and in assay [9].
For `Cn1cnc([N+](=O)[O-])c1Sc1ncnc2nc[nH]c12`, the AC50 in assay [1] is 11.2 µM (active); in assay [7], 8.77 µM (active); in assay [9] it was 5.38 µM (active). Besides, the compound was classed as inactive in assay [2], in [3], in assay [10], in assay [4], in assay [5] and in assay [8].
In the case of `CC(C)=CCCC(C)=CC=O`, the call in [1], in assay [2], in assay [3], in [10], in assay [4] and in [5] was inactive. Moreover, the compound was classed as inactive in assay [7], in assay [8] and in assay [9].
For `CC1=CC(=O)CC(C)(C)C1`, the outcome in [1], in assay [2], in assay [3], in [10], in assay [4] and in assay [5] was inactive. In addition, the result in assay [7], in assay [8] and in assay [9] was inactive.
Take `Oc1ccc2c(c1)-c1ccccc1C2`: the AC50 in [1] is 25.1 µM (active). Moreover, the compound was classed as inactive in [2], in assay [3], in assay [4], in assay [5], in assay [6] and in assay [8]. In addition, in assay [9], the compound was classed as inactive.
`Fc1ccccc1[C@@H](F)COC1CCC(Nc2ncnc3[nH]ncc23)CC1` (some centres not stated): the AC50 in assay [1] is 71.1 µM (active); in assay [2], 65.4 µM (active); in assay [4], 34.1 µM (active); in assay [5], 23.1 µM (active); in assay [8], 50 µM (active); in [9] it was 27.2 µM (active). The compound was classed as inactive in assay [3] and in assay [6].
As to `C[C@](N)(Cc1ccc(O)c(O)c1)C(=O)O`, the call in assay [1], in [2], in assay [3], in [4], in [5] and in assay [6] was inactive. The call in assay [8] and in assay [9] was inactive.
With `CCn1nc(Cc2ccccc2)cc1C1CCN(C[C@H]2C[C@H](N(C)[C@@H](C(=O)O)C(C)C)C[C@@H]2c2cccc(F)c2)CC1`, the outcome in assay [1], in assay [2], in [3], in assay [4], in assay [7] and in [8] was inactive. Also, the AC50 is 23.8 µM (active) in assay [5] and 50 µM (active) in assay [9].
As to `CCCCCCCCCCCCCCCO`, the compound was called inactive in assay [1], in assay [2], in assay [3], in assay [4], in [5] and in [8]. Besides, the result in assay [9] was inactive.
As for `CC(C)CCCCCCCOC(=O)CCCCC(=O)OCCCCCCCC(C)C`, the compound was called inactive in assay [1], in assay [2], in [3], in assay [4], in [5] and in assay [7]. For the same compound, the result in [8] and in assay [9] was inactive.
